Experimental data: PubChem BioAssay (Tox21)
Where “and” joins values, the source holds several entries; their conditions need not be identical. Identical values can stand only once. Records with an inconclusive call do not appear. Where a structure was tested more than once in an assay, its records may differ in their call. Calls of active or inactive are those of the source. Unless noted, calls come from the whole dose curve; as a rule, active = well fitted curve in the direction sought with a large enough effect in the repeat runs; inconclusive = weak or mixed curves; inactive = no such curve, though single readings can be large; an effect the other way counts as inactive or inconclusive.

What was measured:
[1] = qHTS RealTime-Glo MT Cell Viability Assay in HEK293 cells - 0 hour (AID 1224880); note: top concentration of the series differs between compounds; nearly all actives have a fitted effect of over 45% in size
Outline: (§1)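 Luminescence readout at each listed time point; HEK293, 600 cells/well, RealTime-Glo MT reagent added with cells; compounds pinned (23 nL in DMSO) after 5 h at 37 C; continuous culture at 37 C.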

[2] = A CellTox Green Cytotoxicity Assay to monitor cytotoxicity in HEK293 cells - 32 hour (AID 1224881); note: nearly all actives have a fitted effect of over 40% in size; note: potency is the fitted concentration of half-maximal effect
Outline: (§2)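 Read-out: fluorescence of a cell-impermeant cyanine dye staining DNA of dead cells, proportional to cytotoxicity. HEK293, 600 cells/well with reagent, compound (23 nL DMSO) added after 5 h; reads at 0, 8, 16, 24, 32, 40 h.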

[3] = A CellTox Green Cytotoxicity Assay to monitor cytotoxicity in HepG2 cells - 0 hour (AID 1224882); note: nearly all actives have a fitted effect of over 35% in size; note: potency is the fitted concentration of half-maximal effect
Outline: (§3)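 HepG2, 600 cells/well premixed w/ CellTox Green; 5 h settle, 37 C/5% CO2; pintool cpd add (DMSO); 37 C, 40 h; fluorescence read at 0, 8, 16, 24, 32, 40 h.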

[4] = A CellTox Green Cytotoxicity Assay to monitor cytotoxicity in HepG2 cells - 32 hour (AID 1224883); note: nearly all actives have a fitted effect of over 50% in size; note: potency is the fitted concentration of half-maximal effect
Outline: as §3

[5] = A CellTox Green Cytotoxicity Assay to monitor cytotoxicity in HEK293 cells - 8 hour (AID 1224884); note: nearly all actives have a fitted effect of over 35% in size; note: potency is the fitted concentration of half-maximal effect
Outline: as §2

[6] = qHTS RealTime-Glo MT Cell Viability Assay in HEK293 cells - 24 hour (AID 1224886); note: nearly all actives have a fitted effect of over 50% in size; note: potency is the fitted concentration of half-maximal effect
Outline: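 Reads taken at 0, 8, 16, 24, 32 and 40 h from the same wells. HEK293 cells (600/well) carried RealTime-Glo reagents from seeding, with compound added after a 5 h settle at 37 C.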

[7] = qHTS RealTime-Glo MT Cell Viability Assay in HEK293 cells - 8 hour (AID 1224887); note: nearly all actives have a fitted effect of over 50% in size; note: potency is the fitted concentration of half-maximal effect
Outline: as §1

[8] = A CellTox Green Cytotoxicity Assay to monitor cytotoxicity in HEK293 cells - 16 hour (AID 1224888); note: nearly all actives have a fitted effect of over 35% in size; note: potency is the fitted concentration of half-maximal effect
Outline: as §2

[9] = qHTS RealTime-Glo MT Cell Viability Assay in HepG2 cells - 0 hour (AID 1224889); note: nearly all actives have a fitted effect of over 50% in size; note: potency is the fitted concentration of half-maximal effect
Outline: (§4)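 HepG2 suspension premixed with RealTime-Glo reagents is plated at 600 cells per well and left 5 h at 37 C/5% CO2. Compounds in DMSO then go in, and bioluminescence reflecting viable cell number is recorded over 40 h.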

[10] = A CellTox Green Cytotoxicity Assay to monitor cytotoxicity in HepG2 cells - 8 hour (AID 1224890); note: nearly all actives have a fitted effect of over 45% in size; note: potency is the fitted concentration of half-maximal effect
Outline: as §3

[11] = qHTS assay to identify small molecule antagonists of the estrogen receptor alpha (ER-alpha) signaling pathway using the BG1 cell line in the presence of 0.1 nM 17-beta-estradiol - cell viability counter screen (AID 1259241); note: nearly all actives have a fitted effect of over 40% in size
Outline: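 Measures cytotoxicity alongside the ER-alpha antagonist readout: VM7Luc4E2 cells, charcoal-stripped serum, 0.1 nM 17beta-estradiol final, 22 hr compound incubation at 37C, CellTiter-Fluor fluorescence.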

[12] = qHTS assay to identify small molecule antagonists of the androgen receptor (AR) signaling pathway using the MDA cell line in the presence of 0.5 nM R1881 - cell viability counter screen (AID 1259242); note: nearly all actives have a fitted effect of over 45% in size
Outline: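 Live-cell protease fluorescence, CellTiter-Fluor, 30 min at 37C. Cells: MDA-kb2, 3,000/well, preincubated 5 hr. Compounds plus 0.5 nM R1881 final, 16 hr, 37C, 0% CO2.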

[13] = target: Estrogen receptor (Homo sapiens) (UniProt P03372); assay: qHTS assay to identify small molecule antagonists of the estrogen receptor alpha (ER-alpha) signaling pathway using the BG1 cell line in the presence of 0.1 nM 17-beta-estradiol (AID 1259244); note: nearly all actives have a fitted effect of over 50% in size; note: potency is the fitted concentration of half-maximal effect
Sequence of Estrogen receptor (Homo sapiens) (P03372 whole entry, looked up): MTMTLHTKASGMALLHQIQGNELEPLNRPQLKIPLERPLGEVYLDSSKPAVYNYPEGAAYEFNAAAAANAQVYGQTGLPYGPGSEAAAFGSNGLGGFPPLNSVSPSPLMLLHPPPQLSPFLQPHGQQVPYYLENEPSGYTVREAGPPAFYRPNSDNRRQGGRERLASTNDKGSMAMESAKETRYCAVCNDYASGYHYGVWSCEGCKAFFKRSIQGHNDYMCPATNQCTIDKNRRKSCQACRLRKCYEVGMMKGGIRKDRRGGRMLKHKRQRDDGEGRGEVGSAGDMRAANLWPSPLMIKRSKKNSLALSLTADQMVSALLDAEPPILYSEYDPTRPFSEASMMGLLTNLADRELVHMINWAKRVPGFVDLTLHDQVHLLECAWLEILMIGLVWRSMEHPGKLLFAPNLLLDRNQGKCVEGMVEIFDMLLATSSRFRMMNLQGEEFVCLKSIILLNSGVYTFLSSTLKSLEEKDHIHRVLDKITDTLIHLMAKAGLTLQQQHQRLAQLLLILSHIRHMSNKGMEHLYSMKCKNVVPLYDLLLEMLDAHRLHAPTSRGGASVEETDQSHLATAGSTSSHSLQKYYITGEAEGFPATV
Outline: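 Luminescence after ONE-Glo (30 min, room temperature) measured ERE-luciferase activity in VM7Luc4E2 cells treated 22 h with compound and 0.1 nM final 17beta-estradiol as stimulator.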

[14] = qHTS assay to identify small molecule HDAC inhibitors (AID 1259364);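 note: wild-type HCT-116 cells with endogenous class I/II HDAC activity; top concentration of the series differs between compounds; nearly all actives have a fitted effect of over 45% in size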
Outline: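 HCT-116 (wild type), 1,500 cells/well, overnight; compound 2 hr 37C 5% CO2; HDAC-Glo I/II reagent 30 min RT; luminescence readout.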

[15] = qHTS assay to identify small molecule HDAC inhibitors - cell viability counter screen (AID 1259365)
Outline: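 Following a 2hr exposure of overnight-plated wild-type HCT-116 cells to DMSO-delivered compounds, CellTiter-Glo was added and luminescence recorded after 30min at room temperature.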

[16] = qHTS assay to identify small molecule agonists of the sonic hedgehog signaling (Shh) pathway - cell viability counter screen (AID 1259366); note: nearly all actives have a fitted effect of over 50% in size
Outline: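 After a 4hr attachment at 37C, NIH/3T3 cells bearing an integrated Gli1-driven luciferase reporter were dosed with compounds. Treatment lasted 24hr, with the final hour including CellTiter-Fluor for a fluorescence viability measurement.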

[17] = qHTS assay to identify small molecule antagonists of the sonic hedgehog signaling (Shh) pathway - cell viability counter screen (AID 1259367); note: nearly all actives have a fitted effect of over 55% in size
Outline: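 Fluorescence read-out (CellTiter-Fluor, 1 hr at 37C) taken after 23 hr compound treatment of 3T3 Gli1-Luc cells stimulated with conditioned medium. Cells were seeded at 2,000 per well and pre-incubated 4 hr.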

[18] = qHTS assay to identify small molecule agonists of the sonic hedgehog signaling (Shh) pathway (AID 1259368; calls by dose curve; note: nearly all actives have a fitted effect of over 15% in size; note: potency is the fitted concentration of half-maximal effect)
Outline: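 Read-out: firefly luciferase luminescence from a Gli1 response element reporter stably integrated in NIH/3T3-derived 3T3Gli1-Luc cells, measured 30 min at room temperature after reagent addition. Compound exposure lasted 24 hr at 37 C, 5% CO2.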

[19] = qHTS RealTime-Glo MT Cell Viability Assay in HepG2 cells - 16 hour (AID 1224885); note: nearly all actives have a fitted effect of over 50% in size
Outline: as §4

[20] = target: Androgen receptor (Homo sapiens) (UniProt P10275); assay: qHTS assay to identify small molecule antagonists of the androgen receptor (AR) signaling pathway using the MDA cell line in the presence of 0.5 nM R1881 (AID 1259243); note: nearly all actives have a fitted effect of over 50% in size; note: potency is the fitted concentration of half-maximal effect
Sequence of Androgen receptor (Homo sapiens) (P10275 whole entry, looked up): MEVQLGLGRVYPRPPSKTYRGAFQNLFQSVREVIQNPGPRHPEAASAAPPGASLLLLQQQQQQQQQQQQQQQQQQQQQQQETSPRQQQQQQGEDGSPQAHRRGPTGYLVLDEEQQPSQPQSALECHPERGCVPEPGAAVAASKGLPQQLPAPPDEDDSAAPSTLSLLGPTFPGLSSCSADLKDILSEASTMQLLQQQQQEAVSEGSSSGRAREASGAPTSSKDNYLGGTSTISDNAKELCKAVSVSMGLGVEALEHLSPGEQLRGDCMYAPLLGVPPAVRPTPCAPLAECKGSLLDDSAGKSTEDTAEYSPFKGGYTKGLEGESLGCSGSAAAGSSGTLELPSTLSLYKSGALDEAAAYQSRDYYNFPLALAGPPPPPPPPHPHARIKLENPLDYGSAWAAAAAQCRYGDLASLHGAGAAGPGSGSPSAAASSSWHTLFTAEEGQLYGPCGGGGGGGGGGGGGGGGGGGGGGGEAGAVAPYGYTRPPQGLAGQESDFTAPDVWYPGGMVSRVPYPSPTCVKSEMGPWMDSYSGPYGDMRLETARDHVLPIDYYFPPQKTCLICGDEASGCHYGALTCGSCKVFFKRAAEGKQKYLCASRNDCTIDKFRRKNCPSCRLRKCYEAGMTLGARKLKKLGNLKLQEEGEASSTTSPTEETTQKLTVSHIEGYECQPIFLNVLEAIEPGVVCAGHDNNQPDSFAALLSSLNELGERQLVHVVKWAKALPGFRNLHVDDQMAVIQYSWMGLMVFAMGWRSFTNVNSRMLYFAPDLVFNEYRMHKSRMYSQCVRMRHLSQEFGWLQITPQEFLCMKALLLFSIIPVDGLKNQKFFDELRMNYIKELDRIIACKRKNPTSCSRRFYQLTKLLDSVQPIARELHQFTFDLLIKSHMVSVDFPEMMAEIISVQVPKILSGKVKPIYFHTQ
Outline: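 MDA-kb2, MMTV-luc (AR/GR elements); 3,000 cells/well; cpd + 0.5 nM R1881 final; 16 hr 37C, 0% CO2; ONE-Glo 30 min RT; luminescence.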

Measured: Potency

O=P(Oc1ccccc1)(Oc1ccccc1)Oc1ccccc1
inactive: [1] | [2] | [3] | [4] | [5] | [6] | [7] | [8] | [9] | [10] | [11] | [12] | [13] | [14] | [15] | [16] | [17] | [18]

c1ccc(P(c2ccccc2)c2ccccc2)cc1
inactive: [1] | [2] | [3] | [4] | [5] | [6] | [7] | [8] | [10] | [11] | [12] | [13] | [15] | [16] | [17] | [18]

N[C@@H](Cc1ccc(N(CCCl)CCCl)cc1)C(=O)O
inactive: [1] | [2] | [3] | [5] | [19] | [6] | [7] | [8] | [9] | [10] | [11] | [12] | [14] | [15] | [16] | [18]

Cc1ccc(N)c(N)c1
inactive: [1] | [2] | [3] | [4] | [5] | [7] | [9] | [10] | [11] | [12] | [15] | [16]
active: [18] 1.73 µM and 1.54 µM

CC(C)c1ccc(CO)cc1
inactive: [1] | [2] | [3] | [4] | [5] | [6] | [7] | [8] | [9] | [10] | [11] | [12] | [13] | [14] | [15] | [16] | [17] | [18]

C=CC(=O)OCCO
inactive: [1] | [2] | [3] | [4] | [5] | [6] | [7] | [8] | [9] | [10] | [11] | [12] | [15] | [18]

CC(C)N(C(=O)SCC(Cl)=C(Cl)Cl)C(C)C
inactive: [1] | [2] | [3] | [4] | [5] | [6] | [7] | [10] | [11] | [12] | [15] | [16] | [17] | [18]

Nc1ccc(Cl)cc1N
inactive: [1] | [11] | [12] | [20] | [15] | [16] | [17]
inactive and 23.2 µM (active): [4]
inactive and 19.5 µM (active): [3]
active: [2] 21.9 µM | [5] 24.5 µM | [7] 40.4 µM | [8] 24.5 µM
inactive and 21.9 µM (active): [10]

O=P(O)(O)CCCl
inactive: [1] | [2] | [3] | [4] | [5] | [6] | [7] | [8] | [10] | [11] | [12] | [13] | [15] | [16] | [17] | [18]

NCc1cccnc1
inactive: [1] | [2] | [3] | [4] | [5] | [6] | [7] | [8] | [9] | [10] | [11] | [12] | [13] | [15] | [16] | [17] | [18]

CC(C)Oc1cc(-n2nc(C(C)(C)C)oc2=O)c(Cl)cc1Cl
608 nM (active) and inactive: [2]
active: [6] 30.9 µM | [20] 54.5 µM | [13] 61.1 µM
inactive: [1] | [3] | [4] | [5] | [19] | [10] | [11] | [12] | [15] | [16] | [17] | [18]

CC1(C)C(C=C(Cl)Cl)C1C(=O)OC(C#N)c1cccc(Oc2ccccc2)c1 (configuration not stated)
inactive: [1] | [2] | [3] | [4] | [5] | [6] | [7] | [8] | [9] | [10] | [11] | [12] | [13] | [15] | [16] | [17] | [18]

CCCCCCCCOC(=O)c1ccccc1C(=O)OCCCCCCCC
inactive: [1] | [2] | [3] | [5] | [19] | [6] | [7] | [8] | [9] | [10] | [11] | [12] | [20] | [13] | [15] | [16] | [17] | [18]

CCCCCCCCC(=O)NCc1ccc(O)c(OC)c1
inactive: [1] | [2] | [3] | [4] | [5] | [19] | [6] | [8] | [9] | [10] | [11] | [12] | [13] | [14] | [15] | [16] | [17] | [18]

C[C@]12CCC(=O)C(O)=C1CC[C@@H]1[C@@H]2CC[C@]2(C)C(=O)CC[C@@H]12
21.9 µM (active) and inactive: [9]
inactive: [1] | [2] | [3] | [4] | [5] | [6] | [7] | [10] | [11] | [12] | [13] | [14] | [15] | [16] | [17] | [18]
